PBM binding z-score data for 40 sequences are collected here from the supplement of paper PMC6555819.

The subject of the first assay is FXR:RXRa (NR concentration 270 nM, RXRa partner concentration 90 nM). Put plainly: PBM binding z-score (relative to random genomic background probes); higher = stronger binding; sequences stand for … in GC…GCGATTGACAGCGTAGAATGAAGG
The method in brief:
(§1)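 Scanned fluorescence from custom Agilent 4×180K protein-binding microarrays was regression-normalized. Binding z-scores use random background probes as reference. Ligand-free nuclear receptor dimers were incubated on the arrays for 1 h and detected with antibodies against each partner (one per run).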
On to TCAGACACGTGAAGGTAACTCAGGTACGCAGTCG, for which the PBM binding z-score was 0.454.

On to CCTACTGGGCCATTCAAAGGTCATTGATCATATG, for which the PBM binding z-score is 3.24.

The sequence CGTCAAAGTTCAAGGTAACGTATCAGAAAGCAGC registered a PBM binding z-score of 5.57.

Take CCGTGTAGGTTATGGGGCATTCAGGCAACGGTGA: the PBM binding z-score was 0.503.

Turning to CGTCCAAGGTCAATGCTAGGTCCGTGAAAGCATT, the PBM binding z-score was determined as 6.89.

Turning to TCTTGTAGATCAAGCAGGTTACGAAAGCCTGAGT, the PBM binding z-score amounted to 0.426.

Take ATCTCTAGGTAAAGTTCAGTGCAAGATCGATAGA: the PBM binding z-score came to 1.53.

AGTCAAAGTTCATCTAGGTGACGTAAGATATGCT returned a PBM binding z-score of 6.84.

Turning to CGTCCAAGATCAGAGAGGTCAGTGAATGCCGAGT, the PBM binding z-score is 1.64.

As for CAGCCTAGGTCAGAGCCAGTATAGGAGGAACGTT, the PBM binding z-score amounted to 1.65.

GCTAGCTGGTCAGTAAAAGGTCACACACCGGTCG showed a PBM binding z-score of 3.2.

TCTGCTAGCTCAACGATGGTCAGCTAATCTGCTA: the PBM binding z-score was -0.518.

With AGAATGAGGTTATACGTAGATTAGGGAAGAAAGT, the PBM binding z-score was 2.38.

For TCTTGTAGATCAATTGAGGTTAAGAAAGTGCGCT, the PBM binding z-score was found to be 1.19.

The sequence GGAACGAGGGCAACTTGATAGCAGAGTTTGATGG had a PBM binding z-score of 0.815.

Take TCGAGTAAGTTAGGGGCATTCAGAATGGCGTCGA: the PBM binding z-score came out at 0.474.

Regarding CCTACTGGGCCAAAGGTCATTGCTTCCAATGCTC, the PBM binding z-score worked out at 4.94.

In the case of TTACCAAGGTGAAGATCGTTGATCCCTCTGTAGA, the PBM binding z-score was determined as 0.339.

CCAGGCAGGTGAAAGGTAACTCAGTCTGGTACGC displayed a PBM binding z-score of 0.326.

Regarding CCTCGGAGGACAGAAGGTCAGAGGTGTCCGCTTT, the PBM binding z-score turned out to be 1.1.

Turning to GCGACTGGGGCAAAGCAGGTTACCATTAGGTTGG, the PBM binding z-score worked out at 0.209.

On to TCTCGGAGAACACGAAAGGTCAGAGCTCGACATC, for which the PBM binding z-score stood at 2.02.

The sequence CCTTACGGGTCAAGAGGTTATAGCACGACGAGCG yielded a PBM binding z-score of 6.14.

Turning to TAGCCTAGGTCGTGGGCCAGTATACCACGCGAAC, the PBM binding z-score stood at 0.0973.

Sequence TCATATAGGTAAATGCTAGGTGAAGGTCCGATCT displayed a PBM binding z-score of 0.907.

Sequence CCGAGTAGGTTATGGGGCATTCTGGCAACGGTGA came in with a PBM binding z-score of 0.393.

Sequence TCATATAGGTTAACAGGTGAAAGTCCGTAAGTTA showed a PBM binding z-score of 1.57.

For CCTCGGAGGACAGAAGGTCAGAGATGTCCGCTTT, the PBM binding z-score came to 0.986.

Consider GCTTGTAGATCAATGTTAAGAAAGACTAAGCTAA, for which the PBM binding z-score is -0.421.

Regarding GGAACGAAGGCAAGTTGATAGCAGAGTTTGATGG, the PBM binding z-score was -0.951.

CCTAGTTGGCCAGGAGGTCACACACCGGATATGA displayed a PBM binding z-score of 4.04.

With GATACAGGATCAAGGCCAGAGTACGCGTATTGAT, the PBM binding z-score was -0.429.

In turn, ATATGTAGGTTATCGAGTCATTCAGTTTGCGCAT gave a PBM binding z-score of 0.672.

ACTATCAGTTGACTTAGGGCAACCGATACGACGC gave a PBM binding z-score of 0.0979.

In turn, CATACAAGGTCAGCTAGGCCAGAGTAGGGACGGC displayed a PBM binding z-score of 5.48.

With CGTCGAAGTTCAACTAAGGTAACGTAAAGCACGC, the PBM binding z-score turned out to be 4.31.

For ATATGTAGGTTATATCCGGGTCATTCAGGCTATG, the PBM binding z-score was determined as 2.15.

Regarding TCTGGTTGGTCACGGAGGTCACACACGACGGGTA, the PBM binding z-score was 3.5.

With TCGAGTAGGTTAGTCGGGGCATGCAGCCAACATA, the PBM binding z-score is -0.0547.

On to CCTAACGGGTCACGAGGTTATAGCACGACGAGCG, for which the PBM binding z-score is 6.1.

The test system of another assay is LXRa:RXRa (NR concentration 270 nM, RXRa partner concentration 90 nM). The assay is described as above. The method in brief:
as §1
TCAGACACGTGAAGGTAACTCAGGTACGCAGTCG had a PBM binding z-score of 1.57.

CCTACTGGGCCATTCAAAGGTCATTGATCATATG came in with a PBM binding z-score of 4.61.

In the case of CGTCAAAGTTCAAGGTAACGTATCAGAAAGCAGC, the PBM binding z-score is 5.5.

Regarding CCGTGTAGGTTATGGGGCATTCAGGCAACGGTGA, the PBM binding z-score was determined as 0.731.

CGTCCAAGGTCAATGCTAGGTCCGTGAAAGCATT came in with a PBM binding z-score of 4.45.

Regarding TCTTGTAGATCAAGCAGGTTACGAAAGCCTGAGT, the PBM binding z-score was 0.343.

Turning to ATCTCTAGGTAAAGTTCAGTGCAAGATCGATAGA, the PBM binding z-score is 2.29.

On to AGTCAAAGTTCATCTAGGTGACGTAAGATATGCT, for which the PBM binding z-score is 5.85.

CGTCCAAGATCAGAGAGGTCAGTGAATGCCGAGT yielded a PBM binding z-score of 2.

On to CAGCCTAGGTCAGAGCCAGTATAGGAGGAACGTT, for which the PBM binding z-score turned out to be 0.992.

For the sequence GCTAGCTGGTCAGTAAAAGGTCACACACCGGTCG, the PBM binding z-score is 4.47.

TCTGCTAGCTCAACGATGGTCAGCTAATCTGCTA displayed a PBM binding z-score of -0.557.

AGAATGAGGTTATACGTAGATTAGGGAAGAAAGT had a PBM binding z-score of 1.89.

Consider TCTTGTAGATCAATTGAGGTTAAGAAAGTGCGCT, for which the PBM binding z-score came out at 2.94.

For GGAACGAGGGCAACTTGATAGCAGAGTTTGATGG, the PBM binding z-score came to 0.375.

Take TCGAGTAAGTTAGGGGCATTCAGAATGGCGTCGA: the PBM binding z-score stood at 0.581.

In the case of CCTACTGGGCCAAAGGTCATTGCTTCCAATGCTC, the PBM binding z-score is 5.17.

TTACCAAGGTGAAGATCGTTGATCCCTCTGTAGA came in with a PBM binding z-score of 0.08.

The sequence CCAGGCAGGTGAAAGGTAACTCAGTCTGGTACGC registered a PBM binding z-score of 0.496.

As for CCTCGGAGGACAGAAGGTCAGAGGTGTCCGCTTT, the PBM binding z-score worked out at 1.45.

Turning to GCGACTGGGGCAAAGCAGGTTACCATTAGGTTGG, the PBM binding z-score is -0.0636.

The sequence TCTCGGAGAACACGAAAGGTCAGAGCTCGACATC registered a PBM binding z-score of 3.08.

As for CCTTACGGGTCAAGAGGTTATAGCACGACGAGCG, the PBM binding z-score came to 4.17.

TAGCCTAGGTCGTGGGCCAGTATACCACGCGAAC had a PBM binding z-score of 0.0379.

For TCATATAGGTAAATGCTAGGTGAAGGTCCGATCT, the PBM binding z-score amounted to 0.779.

CCGAGTAGGTTATGGGGCATTCTGGCAACGGTGA gave a PBM binding z-score of 0.413.

In turn, TCATATAGGTTAACAGGTGAAAGTCCGTAAGTTA displayed a PBM binding z-score of 1.72.

On to CCTCGGAGGACAGAAGGTCAGAGATGTCCGCTTT, for which the PBM binding z-score was 1.24.

GCTTGTAGATCAATGTTAAGAAAGACTAAGCTAA had a PBM binding z-score of -0.43.

The sequence GGAACGAAGGCAAGTTGATAGCAGAGTTTGATGG came in with a PBM binding z-score of -0.918.

Consider CCTAGTTGGCCAGGAGGTCACACACCGGATATGA, for which the PBM binding z-score is 3.22.

Sequence GATACAGGATCAAGGCCAGAGTACGCGTATTGAT came in with a PBM binding z-score of -0.625.

For ATATGTAGGTTATCGAGTCATTCAGTTTGCGCAT, the PBM binding z-score stood at 1.1.

For the sequence ACTATCAGTTGACTTAGGGCAACCGATACGACGC, the PBM binding z-score came to 0.0623.

As to CATACAAGGTCAGCTAGGCCAGAGTAGGGACGGC, the PBM binding z-score came out at 4.64.

CGTCGAAGTTCAACTAAGGTAACGTAAAGCACGC returned a PBM binding z-score of 3.83.

For ATATGTAGGTTATATCCGGGTCATTCAGGCTATG, the PBM binding z-score was determined as 4.34.

As to TCTGGTTGGTCACGGAGGTCACACACGACGGGTA, the PBM binding z-score was determined as 3.63.

In turn, TCGAGTAGGTTAGTCGGGGCATGCAGCCAACATA came in with a PBM binding z-score of 0.104.

With CCTAACGGGTCACGAGGTTATAGCACGACGAGCG, the PBM binding z-score stood at 4.05.
